# Laboratory results: PubChem BioAssay AID493240 (Broad Institute, 2011)
# Out of some 1,300 compounds screened, about 270 (21%) were called active. The rule behind the calls is not given here. The list is a sample of the results. Measured potencies and affinities stand elsewhere.
# Assay: SK-MEL-5 parental cell viability loss, dose response, orthogonal assay for MITF inhibitor project, CellTiter-Glo, cherry-picked, set 3 (AID 493240)
# Details: SK-MEL-5 viability, ATP luminescence (CellTiter-Glo), 24 h; series mostly up to 35 µM
row,SMILES,outcome
1,Fc1ccccc1-c1nc(-c2ccncc2)no1,inactive
2,Clc1cccc(-c2nc(-c3ccccn3)no2)c1,inactive
3,C/C(=N/NC(=O)C(O)(c1ccccc1)c1ccccc1)c1ccc([N+](=O)[O-])o1,inactive
4,O=C(Nc1ccc2nc3n(c(=O)c2c1)CCCC3)c1cc([N+](=O)[O-])ccc1F,inactive
5,CCN(CC(=O)Nc1ccc2c(c1)OCCO2)C(=O)c1ccc([N+](=O)[O-])s1,inactive
6,O=C(c1ccc([N+](=O)[O-])s1)N1CCN(c2ccccn2)CC1,inactive
7,Cc1c(C#N)c(NC(=O)CCl)n(Cc2cccs2)c1C,inactive
8,O=C(/C=C/c1ccc2c(c1)OCO2)N1CCCCC1,inactive
9,Cc1ccccc1NCc1nc2ccccc2n1C,inactive
10,Cc1ccc(C(=O)N/C(=C\c2ccc(-c3ccccc3[N+](=O)[O-])o2)C(=O)NCCN(C)C)cc1,inactive
11,O=C(NCC1CCCO1)c1cc(-c2ccc(Cl)cc2Cl)on1 (stereo unspecified),inactive
12,O=C(NC(=S)NCc1ccccc1)c1ccccc1,inactive
13,CCOc1ccc2cc(C#N)c(SCC(=O)OC)nc2c1,inactive
14,Cc1ccc2nc(-c3ccncc3)[nH]c2c1,inactive
15,Cn1nnnc1Sc1ncnc2scc(-c3cccc(F)c3)c12,inactive
16,CN(C)c1ccc(-n2cccc2/C=C/[N+](=O)[O-])cc1,inactive
17,Cc1ccc(/C=c2/sc3n(c2=O)CCCN=3)o1,inactive
18,Cc1ccc(C(=O)NC2=NCCS2)cc1Cl,inactive
19,Nc1nnc(/C=C/c2ccccc2Cl)s1,inactive
20,CC1CCN(Cc2nc(-c3ccc(Cl)cc3)no2)CC1,inactive
21,COc1cc(CN2CCC(C(=O)NCCC(C)C)CC2)ccc1OCc1ccccc1,inactive
22,CCOC(=O)N1CCC(NC(=O)C2CCCN(Cc3nc(-c4cccc(C)c4)oc3C)C2)CC1 (stereo unspecified),inactive
23,CC(C)c1ccc(C(=O)Nc2cccnc2)cc1,inactive
24,Cc1cccc(NC(=O)c2cnn(-c3ccccc3)c2C)c1C,inactive
25,CCOc1ccccc1NC(=O)C1C2CCC(O2)C1C(=O)O (stereo unspecified),inactive
26,N#Cc1c(NC(=O)CSc2ncn[nH]2)sc2c1CCCCC2,inactive

row,SMILES,outcome
1,COC(=O)c1ccc(COc2ccc(C)cc2[N+](=O)[O-])o1,inactive
2,O=C(Nc1ccccc1N1CCOCC1)c1ccc([N+](=O)[O-])s1,inactive
3,CCOC(=O)c1ccc(NC(=O)c2ccnn2C)cc1,inactive
4,Cc1ccc(NC(=O)c2cc(N3C(=O)C=CC3=O)ccc2N2CCOCC2)cc1Cl,inactive
5,CCOC(=O)c1ccc(NC(=O)CC2SCCNC2=O)cc1 (stereo unspecified),inactive
6,CCCOc1ccc(C(=O)Nc2ccc3c(c2)OCCO3)cc1,inactive
7,Cc1ccc(NC(=O)c2ccc(OCC3CCCO3)cc2)c(C)c1 (stereo unspecified),inactive
8,Cc1ccc(NC(=O)c2ccc([N+](=O)[O-])o2)cc1S(=O)(=O)N1CCOCC1,inactive
9,O=C(Nc1ccc(N2CCOCC2)cc1)c1cnsn1,inactive
10,C=CCC(Nc1ccccc1)C12C=CC(O1)C(C(=O)OC)=C2C(=O)OC (stereo unspecified),inactive
11,Cc1ccc(N2C(=O)c3ccc(N)cc3C2=O)cc1C,inactive
12,S=c1[nH]nc(-c2ccco2)n1/N=C/C(Cl)=C/c1ccccc1,inactive
13,CCCCC1C(=O)N(c2ccccc2)N(c2ccc(O)cc2)C1=O (stereo unspecified),inactive
14,CCOC(=O)CSc1nc2cc(OCC)ccc2cc1C#N,inactive
15,Brc1ccc(-c2cn3cccnc3n2)cc1,inactive
16,O=C(NCc1ccco1)c1nc2c(nnn2Cc2ccccc2Cl)c(=O)[nH]1,inactive
17,CC(NC(=O)c1ccc([N+](=O)[O-])o1)C12CC3CC(CC(C3)C1)C2 (stereo unspecified),inactive
18,C=C1C(=O)O[C@@H]2[C@H]1[C@@H](OC(=O)/C(C)=C/C)C/C(C)=C\C(=O)/C=C(\C)[C@@H]2O,inactive
19,CCN(CCO)c1ccc(N=Nc2cc(C)[nH]n2)cc1,inactive
20,CN(C)c1ccc(/C=C2\SC(=O)N(CCc3nnc(N)s3)C2=O)cc1,inactive
21,COc1ccc(-c2nc(-c3ccccc3OC)no2)cc1OC,inactive
22,Cc1cc(Br)ccc1NC(=O)CNC(=O)Cn1ncc(Cl)c(Cl)c1=O,inactive
23,O=C1CN(C(=O)Cn2ncc(Cl)c(Cl)c2=O)c2ccccc2N1,inactive
24,Cc1ccc(NC(=O)Cn2ncc(Cl)c(Cl)c2=O)cc1S(=O)(=O)N1CCCCC1,inactive
25,CC(C)(C)C(=O)Cn1ncc(Cl)c(Cl)c1=O,inactive
26,O=C(Cn1ncc(Cl)c(Cl)c1=O)N1CCN(Cc2ccccc2)CC1,inactive

row,SMILES,outcome
1,O=C(Cn1ncc(Cl)c(Cl)c1=O)NCC1CCCCC1,inactive
2,Cc1ccc(CC(=O)Nc2ccc(Cl)cn2)cc1,inactive
3,C1CCC(C(CC2CCCCN2)C2CCCCC2)CC1 (stereo unspecified),inactive
4,OCc1ccc(N=Nc2ccccc2)cc1,inactive
5,COc1cc(-c2nnc(-c3ccco3)o2)ccc1OCc1ccccc1,inactive
6,Cc1ccc2nc(C)cc(Nc3ccc([N+](=O)[O-])cc3)c2c1,inactive
7,CCOc1cccc(C(=O)NC2=NCCS2)c1,inactive
8,COc1ccc(C)cc1Nc1nc(N)c2cc(OC)c(OC)cc2n1,inactive
9,O=C(O)c1cc(N/N=C/C(Cl)=C/c2ccccc2)ccc1Cl,inactive
10,Cc1ccc(C(=O)Nc2nc3ccc(Cl)cc3s2)o1,inactive
11,Cc1ccc(-c2n[nH]c(=O)c3ccccc23)cc1S(=O)(=O)NCC1CCCO1 (stereo unspecified),inactive
12,O=C(Nc1ccc2nn(-c3ccccc3)nc2c1)c1ccco1,inactive
13,CCOc1ccc(-c2nnc(-c3cccs3)o2)cc1OCC,inactive
14,Cn1cc(C(=O)N/N=C/c2c(O)ccc3ccccc23)ccc1=O,inactive
15,C/C(=N/Nc1nc(C)c(C)s1)c1cccc([N+](=O)[O-])c1,inactive
16,O=[N+]([O-])c1cc(Cl)cc(/C=N\Nc2ccccn2)c1O,inactive
17,Cc1ccc2oc(=O)n(CCCOc3ccccc3)c2c1,inactive
18,CCCOc1ccc(-c2c(=O)n(O)c3ccccc3[n+]2[O-])cc1,inactive
19,CCOc1ccc(-c2noc(CCC(=O)O)n2)cc1,inactive
20,COc1cccc(C(=O)N/N=C(/c2ccccc2)c2ccccn2)c1,inactive
21,O=C(Nc1ccc2ncccc2c1)c1ccccc1Br,inactive
22,CS(=O)(=O)c1ncc(Cl)c(C(=O)Nc2ccc(N3CCOCC3)cc2)n1,inactive
23,O=C(Nc1ccc(F)cc1)c1nc(S(=O)(=O)Cc2ccccc2)ncc1Cl,inactive
24,CC(=O)Nc1ccc(NC(=O)c2nc(S(=O)(=O)Cc3ccccc3)ncc2Cl)cc1,inactive
